# Results from the OligoGym collection.
# Molecular target: DNAJC8
# Experiment: pooled miR-30 sensor sort-seq; sequence = guide strand
# Conditions: shRNA
# Further: reference of the scale not given here.
row,Sequence,sensor-assay potency score (higher = more potent)
1,TTTCTTGAGCTTCAATCTCTTC,-0.98
2,TTGGCTTGGAAGTTTCGCCAGC,-0.414
3,TTTTTCGAAGTTAGAACCGAGT,-0.8
4,TTTTTCTTGAGCTTCAATCTCT,0.129
5,TTGTCGTTTCCTTTCATGCATC,-1.33
6,TTTCTTCATCTGTAACTTCAGG,-0.78
7,TTTATATACAGCTTGTTTGAAC,-0.768

# Molecular target: DNAL4
# Experiment: as above
# Conditions: shRNA
row,Sequence,sensor-assay potency score (higher = more potent)
1,ACTTCTTGTCCATTGTCTCTTT,-0.545
2,TATATAAATAAGACCGCTGTGT,-0.264
3,TCTTTGATCATCTTGGCGGCGC,-0.0929
4,TTGTCTCTTTGATCATCTTGGC,-0.232
5,TTGTTGTTGGAGAATTTCTCAC,-0.596
6,TCGTGGGTGATCTCAAACCCAA,-1.47
7,ATAATCAGCCTCATCTTTCTTC,0.738
8,ATTGTCTCTTTGATCATCTTGG,0.417
9,TAGAGGAGGTTCTTCACCTCGT,0.0799
10,TCTGCAGTCGCTTATAATCAGC,-1.4
11,TCTCTTTGATCATCTTGGCGGC,-0.315

# Molecular target: DNASE2B
# Experiment: as above
# Conditions: shRNA
row,Sequence,sensor-assay potency score (higher = more potent)
1,TTCTGTTAACAAGTGTGTCTTC,-0.13
2,TATAGCTGTTGTAATGTCCTTC,0.757
3,TACTCTTAGAGGCATATGCTTC,-0.938
4,ATAATCATAGCCTTCTTCCGGA,0.631
5,TTTAATTGCTTTTATATTGTAG,-0.233
6,TAACAAGTGTGTCTTCAGCCGT,-0.785
7,TTGTATATTAGATAGGCTGTGT,0.0611
8,TAGGTCTCCAATACATGTCCAG,-0.704
9,TCTAGTTGTAGAGTCTAGGTAC,0.705
10,TTGAACTCTGTTCCACAGCAGT,-0.963
11,TTGGTGTGTCCATACTTTCTGC,-0.698
12,TTTTATATTGTAGACATGGTAA,-1.07

# Molecular target: DNMT3L
# Experiment: as above
# Conditions: shRNA
row,Sequence,sensor-assay potency score (higher = more potent)
1,TGAACCTGGAGACTTCCGCAGC,-0.928
2,TGGAACTGGAACAGGTACCAGC,-1.35
3,ATGTCTTCTATATTTCGCTGGT,-0.668
4,TTGAAATATTCTCTTAGGGGGA,-0.387
5,TTCTGTTGAAAAATACTTGAAA,-0.77
6,TATATTTCGCTGGTTAGCCTTG,-0.491
7,TTGGTACCCGTCATCGTCGTAC,-0.554
8,AATACTTGAAATATTCTCTTAG,0.0137
9,TGTGACATCAACCACATGCTTC,-0.297
10,AACTGGAACAGGTACCAGCTGG,-0.764
